# High-throughput results (PubChem)
# CASP6 VEID inh: blocks human caspase-6 cleavage activity. P55212. purified caspase-6, Z-VEID-R110 cleavage fluorescence. inhibition, % at 12.5 µM. 350,000 compounds, 0.53% hits;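 active means mean inhibition across replicates at least about 35%, with every replicate also reaching that limit, limit read from the data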;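 further: 0% = median of neutral control wells and 100% = no fluorescence left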
# Target sequence (P55212 24-179 limits assumed): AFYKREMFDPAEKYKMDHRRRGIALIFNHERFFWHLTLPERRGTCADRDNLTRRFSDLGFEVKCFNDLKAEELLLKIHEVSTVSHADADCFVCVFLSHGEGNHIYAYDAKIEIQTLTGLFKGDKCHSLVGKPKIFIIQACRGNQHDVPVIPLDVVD
# Target sequence (P55212 194-293 limits assumed): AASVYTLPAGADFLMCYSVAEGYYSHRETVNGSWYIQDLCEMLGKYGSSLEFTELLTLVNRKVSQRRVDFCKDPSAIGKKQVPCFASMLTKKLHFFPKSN
# UBC9 SUMO inh: blocks human SUMOylation mediated by UBC9; inhibition, % at 35 µM; P63279; HTRF SUMOylation assay, SAE1/SAE2 + UBC9, in vitro; 290,000 compounds, 0.36% hits; in the data active means inhibition above about 50%, passing the limit was not always enough
# NSD2 HMT inh: NSD2 (human) methyltransferase inhibition | NSD2 peptide methylation, AlphaScreen, 120 min | inhibition, % at 12.5 µM | 310,000 compounds, 0.54% hits | AID 743445; in the data active means inhibition above about 50%
# SIRT5 block: inhibitors of human sirtuin-5 desuccinylase; Purified SirT5, succinyl-peptide AMC, trypsin-coupled fluorescence; 330,000 compounds, 1.1% hits; Q9NXA8; AID 652115; inhibition, % at 15 µM; in the data active means inhibition above about 15%
# Target sequence (Q9NXA8 whole entry, looked up): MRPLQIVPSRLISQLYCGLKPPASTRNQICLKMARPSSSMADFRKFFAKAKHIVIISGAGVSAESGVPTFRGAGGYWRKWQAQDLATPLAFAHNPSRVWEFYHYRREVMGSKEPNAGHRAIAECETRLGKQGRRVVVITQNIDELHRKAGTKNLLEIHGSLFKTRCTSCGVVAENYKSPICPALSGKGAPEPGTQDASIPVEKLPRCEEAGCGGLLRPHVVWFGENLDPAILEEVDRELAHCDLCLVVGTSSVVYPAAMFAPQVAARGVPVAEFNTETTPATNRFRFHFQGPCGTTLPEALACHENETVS
# * marks the source's active call; other numbers are inactive results; nt = no result shown; ! = not confirmed by another sample. Only some compounds are listed: those with a hit (about 1.6% of all), similar ones and a draw of the others.
SMILES,CASP6 VEID inh,UBC9 SUMO inh,NSD2 HMT inh,SIRT5 block
Cc1c(Cl)cccc1NS(=O)(=O)c1ccc2c(c1)C1C=CCC1C(c1ccc(C(=O)O)cc1)N2 (configuration not stated),nt,97*,nt,nt
O=C(N/N=C/C=C/c1ccco1)c1cnccn1,22,21,-3,nt
C[C@@H]1CN([C@@H](C)CO)S(=O)(=O)c2ccc(C#Cc3cccnc3)cc2O[C@H]1CN(C)C(=O)CN(C)C,-2,nt,nt,0
O=C(/C=C/c1ccco1)NC(=S)Nc1ccccc1O,51*,2,24,4
COc1ccc(NC(=O)CC2C(=O)N(Cc3cccs3)C(=S)N2C(C)C)cc1 (configuration not stated),4,-14,-2,31*
COc1ccc(C)cc1-n1nnnc1SCC(=O)c1ccc2c(c1)OCCO2,nt,-45,-7,nt
COc1ccc2cc(C(=O)C3CCCN(C(=O)c4csnn4)C3)ccc2c1 (configuration not stated),1,9,-1,-10
Cc1c(Cl)cccc1NC(=O)CCCn1nc([N+](=O)[O-])cc1C,2,-3,-7,-4
Cc1ccc(S(=O)(=O)/N=C2/NC(=O)/C(=C/c3cc([N+](=O)[O-])ccc3O)S2)cc1,37*,13,11,12
O=C1c2cccnc2-c2ncccc21,nt,1,-4,nt
CCOC(=O)Cn1cc(C#N)c2cccc(CC)c21,-1,-2,-1,24*
CC(C)CC#Cc1ccc2c(c1)O[C@H](CN(C)C(=O)C1CCCCC1)[C@@H](C)CN([C@@H](C)CO)S2(=O)=O,1,nt,nt,27*
Cc1ccc(S(=O)(=O)N(C)C[C@H]2Oc3c(NC(=O)Nc4ccc5c(c4)OCO5)cccc3C(=O)N([C@@H](C)CO)C[C@H]2C)cc1,-2,nt,nt,15*
O=C(Nc1cccc(Cl)c1)N[C@@H]1CC[C@@H](CCNC(=O)C2CC2)O[C@@H]1CO,-1,nt,nt,0
CO[C@H]1CN(C)C(=O)c2ccc(NS(=O)(=O)C3CCCCC3)cc2OC[C@@H](C)NC[C@H]1C,3,nt,nt,-12
Cc1cc(=O)n(CCCO)c(O)c1C#N,nt,26,0,nt
COc1ccc(C2CCCN2C(=O)Nc2ccc(C)c(C)c2)cc1OC (configuration not stated),4,1,nt,16*
COc1cc(Cl)c(C)cc1NC(=O)CSc1sc2c(O)cc(=O)[nH]c2c1C#N,26,27,nt,15*
O=C(O)c1ccc(-n2c(-c3cc(-c4ccco4)[nH]n3)n[nH]c2=S)cc1,nt,37,2,nt
CC(C)(C)NC(=O)C1CCN(S(=O)(=O)c2cccc3nsnc23)CC1,55*,4,-2,-2
COc1ccc(/C=C/C(=O)NNC(=O)c2cc(C)oc2C)cc1,1,nt,2,23*
COc1ccc(S(=O)(=O)Cc2ccc(C(=O)O)o2)cc1,-1,8,-2,-3
CC1Oc2ccc(C#N)cc2N(Cc2ccc(F)cc2)C1=O (configuration not stated),nt,nt,3,nt
O=C(Oc1ccc(C(=S)N2CCOCC2)cc1)c1ccc([N+](=O)[O-])cc1[N+](=O)[O-],-1,-9,1,13
C[C@@H]1CN([C@H](C)CO)C(=O)c2cc(NC(=O)CCC(F)(F)F)ccc2O[C@H]1CN(C)C(=O)Nc1ccccc1,0,nt,nt,-1
SMILES,CASP6 VEID inh,UBC9 SUMO inh,NSD2 HMT inh,SIRT5 block
CC(=O)N(Cc1cccc(F)c1)C[C@H]1[C@@H](c2ccccc2)[C@@H](CO)N1C(C)=O,0,nt,nt,28*
COc1ccccc1NC(=O)N1CCCCN2[C@H](C1)[C@@H](c1ccc(-c3cccc(F)c3)cc1)[C@@H]2CO,-1,nt,nt,10
Cc1cc(C(=O)Nc2ccc(F)cc2)c2ccccc2n1,-3,-2,-5,-2
Cc1c(NC(=O)C(C)OC(=O)c2sc3ccccc3c2Cl)c(=O)n(-c2ccccc2)n1C (configuration not stated),1,8,3,10
Cc1ccc(S(=O)(=O)N(C)C[C@H]2OCc3cn(nn3)CCCC(=O)N([C@@H](C)CO)C[C@H]2C)cc1,1,nt,nt,-1
O=C(C[C@@H]1C=C[C@H](NS(=O)(=O)c2ccc(F)cc2)[C@@H](CO)O1)NCCc1ccncc1,1,nt,nt,0
COc1ccccc1NS(=O)(=O)c1ccc(N/N=C/c2ccccc2OCC(=O)O)c([N+](=O)[O-])c1,12,-5,nt,5
Nc1ccc(C(=O)N(CCO)CCO)cc1,8,4,0,2
Cc1ccc(CNC(=O)Cc2csc(Nc3nc(=S)[nH]c4ccccc34)n2)cc1,41*,42,0,0
O=C(C[C@@H]1CC[C@H]2[C@@H](COC[C@@H](O)CN2Cc2cc(F)cc(F)c2)O1)NC1CCCC1,-1,nt,nt,4
COc1ccc(CCNC(=O)c2cc3cccc(OC)c3oc2=O)cc1OC,44*,11,0,-1
CC1CC(NC(=O)c2cc3c(=O)n4ccccc4nc3n2C)CC(C)(C)C1 (configuration not stated),1,25,-15,15*
CC1C(=O)N2CCCc3cc(S(=O)(=O)NCCc4ccccc4)cc1c32 (configuration not stated),nt,nt,0,72*
CNC[C@@H]1Oc2ccc(NS(=O)(=O)c3ccc(C)cc3)cc2C(=O)N([C@@H](C)CO)C[C@H]1C,0,nt,nt,-3
CCOC(=O)N1CCN(C2=C(NS(=O)(=O)c3ccc(Br)cc3)C(=O)c3ccccc3C2=O)CC1,4,nt,27,nt
C[C@H](CO)N1C[C@H](C)[C@H](CN(C)C(=O)CC2CC2)Oc2ncc(C#CC3(O)CCCC3)cc2C1=O,0,nt,nt,-2
COc1ccc(CN(C)C[C@@H]2Oc3ccc(NC(=O)CCCCCC(=O)Nc4ccccc4N)cc3CC(=O)N([C@@H](C)CO)C[C@@H]2C)cc1,0,nt,nt,-23
CN(Cc1ccccc1)C(=O)COc1ccc(N(C)S(=O)(=O)c2ccc(F)cc2)cc1,0,2,-3,18*
O=C(O)c1c2c(nc3ccc(S(=O)(=O)N4CCC(C(=O)NCc5ccc(Cl)cc5)CC4)cc13)CCCC2,65*,15,1,6
CCC12CCCN3CCc4c(n(c5ccccc45)C(O)(C(=O)OC)C1)C32 (configuration not stated),60*,32,nt,-3
CC(=O)Nc1ccc2c(c1)C(=O)N(C)[C@H]1CC[C@H](CC(=O)Nc3c(F)cccc3F)O[C@@H]1CO2,-1,nt,nt,1
CCC(=O)NC[C@H]1[C@@H](c2ccc(C3=CCCC3)cc2)[C@@H](CO)N1C(=O)CC,1,nt,nt,-3
CCOC(=O)C1=NS(=O)(=O)NC(C)=C1,36*,nt,nt,2
CC1(C)CC(=O)C2=C(C1)Nc1ccccc1[S@]2=O,1,22,0,16*
